Data published in PubChem BioAssay AID1224921 (Broad Institute, 2016).
The campaign covered roughly 1,400 compounds. About 350 (25%) were called active. Another 2% or so got no clear call; they are omitted. No rule for the calls is given here. The list is a sample of the results. Entries with a potency or affinity are not part of this list.

Assay: C. difficile growth inhibition, confirmation, 4-point retest (AID 1224921);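 also: plate controls were DMSO wells for no effect and levofloxacin 16 µg/mL wells for full effect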
Conditions: Clostridioides difficile clinical isolate growth, OD600, 24 h, hits give low values; at 30 µM unless noted

Max activity, inactive:
C[C@H]1CN([C@@H](C)CO)S(=O)(=O)c2ccc(C3=CCCCC3)cc2O[C@H]1CN(C)C(=O)C1CCCCC1 30.6%
C[C@@H]1CN([C@H](C)CO)C(=O)c2cc(Br)cnc2O[C@H]1CN(C)C(=O)c1ccccc1 -3.07% [at 8 µM]
C[C@H]1CN([C@@H](C)CO)S(=O)(=O)c2ccc(C#CC3CCCCC3)cc2O[C@H]1CN(C)Cc1cccnc1 35.6%
CO[C@H]1CN(C)C(=O)c2cc(NC(=O)c3ccc(F)cc3)ccc2OC[C@@H](C)N(C(C)=O)C[C@H]1C -8.16% [at 1.95 µM]
C[C@H](C(=O)N(C)C[C@H]1OCc2ccccc2-c2ccccc2C(=O)N([C@@H](C)CO)C[C@H]1C)c1ccccc1 18.3%
C[C@@H]1CN([C@H](C)CO)C(=O)c2cc(NC(=O)Nc3cccc4ccccc34)ccc2O[C@@H](C)CCCCO[C@H]1CN(C)S(=O)(=O)c1ccc(F)cc1 36.9%
C[C@@H]1CN([C@@H](C)CO)C(=O)Cc2cc(NC(=O)NC3CCCCC3)ccc2O[C@@H]1CN(C)S(=O)(=O)c1ccc(Cl)cc1 20.4%
C[C@@H]1CN([C@@H](C)CO)S(=O)(=O)c2ccc(C#CC3CC3)cc2O[C@H]1CN(C)Cc1cccnc1 34.2%
CCCNC(=O)N1C[C@H](C)[C@@H](OC)CN(C)C(=O)c2cc(NC(C)=O)ccc2OC[C@@H]1C -10.9% [at 1.95 µM]
COc1ccc(NC(=O)N[C@@H]2C=C[C@H](CC(=O)NC3CCCCC3)O[C@@H]2CO)cc1 13.1% [at 1.95 µM]
CCC(=O)N(C)C[C@@H]1Oc2cc(C#CCC3CCCC3)ccc2S(=O)(=O)N([C@@H](C)CO)C[C@H]1C 27.8%
O=C(C[C@H]1C=C[C@H](NC(=O)CCN2CCCCC2)[C@H](CO)O1)Nc1ccc(-c2ccccc2)cc1 11.2%
CCCC#Cc1ccc([C@@H]2[C@H](C#N)N(S(=O)(=O)c3cccc(F)c3)[C@H]2CO)cc1 21.1%
COc1ccc(NC(=O)N(C)C[C@@H]2Oc3ncc(-c4cccnc4)cc3C(=O)N([C@@H](C)CO)C[C@@H]2C)cc1 -18.5% [at 8 µM]
CC(C)CC#Cc1ccc2c(c1)O[C@@H](CN(C)C(=O)c1ccccc1F)[C@@H](C)CN([C@@H](C)CO)S2(=O)=O 18%
O=C(C[C@H]1CC[C@H]2[C@@H](COC[C@@H](O)CN2Cc2cccc(Cl)c2)O1)NCC1CCCCC1 11.9% [at 8 µM]
COc1ccccc1S(=O)(=O)N(C)C[C@H]1Oc2cc(C#CCC(C)C)ccc2S(=O)(=O)N([C@@H](C)CO)C[C@@H]1C 10.5%
C[C@H]1CN([C@@H](C)CO)S(=O)(=O)c2ccc(Br)cc2O[C@@H]1CN(C)Cc1cccc(F)c1 41.5%
C[C@H]1CN([C@@H](C)CO)C(=O)c2c(c3ccccc3n2C)-c2ccccc2CO[C@H]1CN(C)S(=O)(=O)CC(F)(F)F 14.7%
CCCC(=O)Nc1ccc2c(c1)OC[C@H](C)N(Cc1ccncc1)C[C@@H](C)[C@H](OC)CN(C)C2=O 14.3%
CCCN1C[C@@H](C)[C@@H](OC)CN(C)C(=O)c2cc(NC(=O)CC)ccc2OC[C@H]1C -7.79% [at 0.5 µM]
CO[C@@H]1CN(C)C(=O)c2cc(NS(=O)(=O)c3cccc(F)c3)ccc2OC[C@@H](C)N(Cc2cc(F)ccc2F)C[C@@H]1C 14.2%
NC(=O)[C@@H]1[C@H]2C(=O)O[C@H](c3ccccc3)[C@H](c3ccccc3)N2[C@H](c2ccc(O)cc2)[C@@]12C(=O)Nc1ccc(C#CC3=CCCCC3)cc12 21.8%
CCCN1C[C@H](C)[C@@H](OC)CN(C)C(=O)c2ccc(NC(=O)Nc3c(C)noc3C)cc2OC[C@@H]1C 29.7%
C[C@@H]1CN([C@@H](C)CO)C(=O)c2ccccc2-c2ccccc2CO[C@H]1CN(C)C(=O)c1ccc(F)cc1 -6.68% [at 8 µM]
C[C@@H]1CN([C@@H](C)CO)C(=O)Cc2cc(NC(=O)c3ccncc3)ccc2O[C@@H]1CN(C)Cc1ccc(-c2ccccc2)cc1 41.4%
N#C[C@H]1[C@@H](c2ccc(C#CC3CCCCC3)cc2)[C@@H](CO)N1C(=O)Cc1ccccn1 24.3% [at 0.5 µM]
C[C@H](CO)N1C[C@H](C)[C@@H](CN(C)Cc2ccccc2)Oc2ccc(NS(C)(=O)=O)cc2CC1=O 28% [at 35 µM]
CO[C@@H]1CN(C)C(=O)c2ccc(NC(=O)c3ccc(F)cc3)cc2OC[C@@H](C)N(C(=O)c2ccc(F)cc2)C[C@@H]1C -7.95% [at 0.5 µM]
C[C@@H](NC(=O)C[C@H]1C=C[C@H](NC(=O)C2CCC2)[C@@H](CO)O1)c1ccccc1 -13.6% [at 0.5 µM]
CCC(=O)N1C[C@H](C)[C@H](OC)CN(C)C(=O)c2cc(NS(=O)(=O)CC)ccc2OC[C@H]1C -9.49% [at 1.95 µM]
C[C@H]1CN([C@@H](C)CO)S(=O)(=O)c2ccc(C#CC3CC3)cc2O[C@@H]1CN(C)Cc1ccncc1 47%
C[C@@H]1CN([C@@H](C)CO)C(=O)c2c(c3ccccc3n2C)-c2ccccc2CO[C@@H]1CN(C)Cc1cccc(C(=O)O)c1 -12.2% [at 8 µM]
Cc1ccc(F)cc1S(=O)(=O)N[C@H]1CCN(Cc2ccc(OC(C)C)cc2)C1 21.6%
COc1ccc(CN(C)C[C@H]2Oc3c(NC(=O)Nc4ccc(C(F)(F)F)cc4)cccc3C(=O)N([C@@H](C)CO)C[C@@H]2C)cc1 32.3% [at 8 µM]
COc1ccc(CN(C)C[C@@H]2Oc3c(NC(=O)Nc4ccc(C(F)(F)F)cc4)cccc3C(=O)N([C@@H](C)CO)C[C@H]2C)cc1 38%
COc1cccc(S(=O)(=O)N[C@@H]2CC[C@H](CCN)O[C@@H]2CO)c1 -11.8% [at 1.95 µM]
